Peg3 promoter – Peg3 promoter-driven luciferase inhibitors, primary screen, cell-based, HeLa, luciferase luminescence; HeLa PEG-Prom luciferase reporter, overnight; inhibition, % at 20 µM; 360,000 tested, 1.7% active; AID 588405, 2011;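 active = inhibition of at least 50% at 20 µM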
HIF-2a inh – HIF-2a reporter inhibitors, primary screen, luminescence, 786-0 RCC cells; 786-0 RCC cells HIF-2a reporter, luciferase luminescence, overnight; inhibition, % at 18.8 µM; 360,000 tested, 0.72% active;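 active = inhibition of the luminescence signal of 40% or more relative to plate controls, in a single-dose primary screen at 18.75 µM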
KKLEB cytotox – cytotoxicity in KKLEB CF airway cells, primary screen, cytotoxicity control for CF NF-kB inhibitor project, cell-based, uHTS, fluorescence assay plates | KKLEB CF airway cells viability, ATPlite luminescence, overnight; active compounds read low; cells stimulated with P. aeruginosa culture filtrate | activity change (cytotoxicity), % at 5 µM | 360,000 tested, 0.36% active;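 active = corrected activity change at or below -50% at 5 µM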
CF NFkB inh – inhibitors of PAF-induced NF-kB signaling, primary screen, cell-based, GFP fluorescence, uHTS; 360,000 tested, 0.86% active; KKLEB NF-kB-GFP reporter, GFP fluorescence overnight; AID 588850, 2011; inhibition, % at 5 µM;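 active = at least 50% inhibition at 5 µM, scaled per plate between neutral and stimulator controls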;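 note: PAF is a Pseudomonas aeruginosa culture filtrate used as stimulus; plate controls were PAF-stimulated DMSO wells for no effect and unstimulated DMSO wells for full effect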
LMP1 NFkB inh – EBV LMP1-driven NF-kappaB luciferase reporter inhibitors, primary screen, cell-based, luminescence, single point; inhibition, % at 12.5 µM; 350,000 tested, 0.69% active; LMP1-induced NF-kappaB luciferase reporter cells; in the data active = inhibition above about 41%;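 note: 0% = neutral control wells and 100% = reference inhibitor control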
MITF TRPM1 inh – inhibitors of MITF-dependent TRPM1 promoter reporter, primary screen, cell-based, SK-MEL-5, single point, luciferase | AID 488899, 2010 | 330,000 tested, 0.83% active | SK-MEL-5 TRPM1 promoter luciferase, 24 h | inhibition, % at 12.5 µM;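 active = mean inhibition across replicates of 60% or more, whatever share of single replicates reaches that level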
CF NFkB inh conf – inhibitors of PAF-induced NF-kB signaling, retest, confirmation, cell-based, GFP fluorescence, single concentration; shares compounds with CF NFkB inh; inhibition, % at 5 µM; 1,300 tested, 64% active; KKLEB CF airway cells, overnight; in the data active = inhibition above about 40%;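 note: stimulus PAF is a Pseudomonas aeruginosa filtrate and not platelet activating factor; plate controls were DMSO wells with stimulus for no effect and unstimulated DMSO wells for full effect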
Active calls of the source: *; / = no result given. Shown are actives, neighbours in structure and some others; about 3% of the full set was active somewhere.

SMILES	Peg3 promoter	HIF-2a inh	KKLEB cytotox	CF NFkB inh	LMP1 NFkB inh	MITF TRPM1 inh	CF NFkB inh conf
Cn1cnnc1Sc1ccc(/C=C/C(=O)c2ccc(O)cc2)cc1[N+](=O)[O-]	109.7*	35.9	-2.4	59.1*	-5.6	4.8	-91.1
CCC1CCCCN1C(=O)COC(=O)c1cncc(Br)c1 (configuration not stated)	-7.2	5.4	8.6	-10.8	0.9	/	/
O=C(NCc1nc(-c2ccc(C(F)(F)F)cc2)no1)Nc1cc(Cl)cc(Cl)c1	51.6*	-17.3	-30.2	54.6*	3.0	5.8	49.6*
O=C1CC(=O)OC(c2ccc([N+](=O)[O-])cc2)O1	102.8*	85.9*	-22.4	90.2*	25.7	/	111.3*
CC(C)n1cnc2c(Nc3cccc(Cl)c3)nc(NCCCO)nc21	32.5	-66.2	-14.2	44.8	-2.7	31.4	/
Cc1ccc(-c2cc(C(F)F)nc(S(C)(=O)=O)n2)cc1	98.4*	9.8	-33.2	50.8*	-8.5	33.6	-65.8
COc1ccc(/C=C2\Sc3ccc(C(=O)NC4CC4)cc3N(C)C2=O)cc1OC	19.0	27.0	-10.8	16.6	37.9	-7.6	/
CCc1ccc([C@@H]2C[C@H]3[C@@H](CN2S(=O)(=O)c2ccc(C)cc2)C(=O)C[C@@H](c2ccc(Cl)cc2)N3S(=O)(=O)c2ccccc2C)cc1	5.6	9.8	10.0	-7.0	1.4	/	/
COc1ccc(-n2nnnc2S(=O)(=O)Cc2ccc(C(=O)O)cc2)cc1	36.8	12.3	-42.1	89.4*	26.6	9.3	90.6*
COc1ccc(OC)c(Nc2ncnc3ccc(Br)cc23)c1	36.7	32.7	-24.0	53.6*	2.4	-4.2	68.2*
CNc1ccccc1C(=O)OC(C)C(=O)Nc1ccc(Cl)cn1 (configuration not stated)	99.9*	-186.1	-7.8	69.0*	/	6.1	33.9
Cc1ccccc1S(=O)(=O)Cc1ccc(C(=O)N2CCN(c3cccc(C)c3C)CC2)o1	69.9*	9.6	-24.4	68.2*	24.9	53.5	63.4*
O=C(c1ccccc1)C1OC1C(=O)c1ccccc1 (configuration not stated)	-17.9	-55.5	-12.5	56.1*	28.7	36.0	53.9*
Cc1cn([C@H]2C[C@H](O)[C@@H](CNC=O)O2)c(=O)[nH]c1=O	3.9	12.3	6.2	-24.3	-3.4	/	/
CCCc1c(C(=O)N/N=C(\CC)c2ccccc2)nnn1-c1nonc1N	-6.4	2.5	3.9	-24.2	-0.6	/	/
Cn1cnnc1Sc1ccc(C(=O)OCC(=O)Nc2ccccc2)cc1[N+](=O)[O-]	-13.1	5.9	-2.8	-1.0	-4.0	1.7	/
Cc1cc(C)nc(NC(=O)/C=C/c2cccs2)c1	-246.0	-321.8	-2.6	-9.3	-13.9	-70.1	/
CC(C)CC1NC(=S)N(Cc2ccccc2)C1=O (configuration not stated)	98.7*	-10.6	-17.0	58.4*	6.6	4.8	9.7
COc1cc(O)cc2cc3c(c(O)c12)C(=O)CC(C)(O)O3 (configuration not stated)	-65.7	-13.8	3.9	59.5*	7.5	/	52.3*
CS(=O)(=O)Nc1ccc(-c2cnc3cccnn23)cc1	-5.3	-28.8	-1.4	59.6*	/	/	71.0*
COc1cccc(NC(=O)Cn2nnc(C(=O)Nc3cc(Cl)ccc3OC)c2N)c1	19.5	-0.4	-36.0	55.7*	4.9	2.7	8.8
COc1ccccc1NS(=O)(=O)c1cccc(-n2c(O)c(C=Nc3ccccc3C(=O)O)c3ccccc3c2=O)c1	33.9	26.7	15.0	85.6*	38.5	22.7	92.8*
S=C(Nc1cccc2ccccc12)Nc1cccc2ccccc12	-30.8	-77.7	-37.0	83.8*	-4.1	19.5	11.0
OC(c1ccc(F)cc1)c1nc(-c2cccc(F)c2)cs1 (configuration not stated)	-98.2	-127.9	-6.2	-9.1	/	/	/
COc1ccc2[nH]c3c(c2c1)CCNC3=O	-0.1	-20.1	-6.2	52.4*	17.3	18.8	82.9*
SMILES	Peg3 promoter	HIF-2a inh	KKLEB cytotox	CF NFkB inh	LMP1 NFkB inh	MITF TRPM1 inh	CF NFkB inh conf
CCOC(=O)c1c(NC(=O)C2C3CCC(O3)C2C(=O)O)sc2c1CCC(CC)C2 (configuration not stated)	4.3	7.3	18.8	-9.7	4.0	5.7	/
COc1cc(/C=N/NC(=O)Nc2cccc3nsnc23)cc(OC)c1OC	22.1	9.0	-24.6	63.9*	4.3	-29.7	77.4*
CC(C)(C)c1ccccc1NC(=O)Nc1nc(C(N)c2ccccc2Cl)cs1 (configuration not stated)	-3.6	3.3	-19.0	11.6	/	/	/
CCNC(=O)C1(C)CCN(C(=O)c2ccc3c(c2)OCO3)C1 (configuration not stated)	5.8	10.9	-5.0	11.1	/	/	/
Cc1ccc(C(=O)Nc2c(-c3ccc(Cl)cc3)[nH][nH]c2=O)cc1	17.1	-1.9	0.2	-20.8	/	/	/
COC(=O)[C@@]1(Sc2ccc(C)cc2)CC(=O)N[C@@H]1c1ccco1	/	9.3	/	/	/	/	/
CCOC(=O)Nc1nc(-c2ccccc2)c(C(=O)c2ccccc2)s1	-27.4	23.5	-37.6	53.1*	6.8	39.3	77.2*
Cc1nc(C(F)(F)F)ccc1C(=O)N1CCC1(C)C(=O)NS(=O)(=O)c1ccc(C#N)cc1 (configuration not stated)	-1.0	9.6	5.0	-0.6	/	/	/
N#C/C(=C\c1ccc(F)c(F)c1)C(=O)NC1CCCCC1	8.3	27.6	-18.2	51.5*	9.0	3.4	15.7
Cc1cc(C)nc(N(C#N)CN2C(=O)c3ccccc3C2=O)n1	12.2	-3.1	-0.1	8.9	-2.9	-5.1	/
CCCCN(C)C(=O)c1ccc(Nc2nc(C(N)Cc3ccc(C(F)(F)F)cc3)cs2)nc1 (configuration not stated)	96.4*	0.7	-43.7	50.9*	/	/	20.1
O=C(NCCCN1CCOCC1)C(=O)N/N=C/c1c(Cl)cccc1Cl	16.5	22.8	4.0	4.0	10.5	-0.2	/
O=C1C=C(NC2=CC3OC(c4ccccc4)OCC3OC2=O)CCC1 (configuration not stated)	44.0	24.7	-10.9	71.4*	-0.6	64.8*	47.0*
Cc1cc(C)c(C(N)=O)c(Nc2cccc3ccccc23)n1	-3.6	8.2	-8.0	50.4*	10.2	25.5	24.1
CN(C)CCCNc1nc2cc(-c3cnn(Cc4ccccc4)c3)sc2c(=O)n1C	-4.3	-40.8	-9.1	-19.7	/	/	/

Assay outcomes (PubChem BioAssay)
